Experimental data reported in PubChem BioAssay (EPA / NIEHS).
“And” between values parts separate entries of the source, which are not always exact repeats. Equal entries are not always repeated. Records with an inconclusive call do not appear. Where a structure was tested more than once in an assay, its records may differ in their call. The source made the active and inactive calls. How the source made its calls, unless noted: active means hit-call score of the fitted dose curve at least 0.9, where 1 is the maximum; inactive means score below 0.9.

Key:
[1] = biological target: Retinoic acid receptor RXR-alpha (Homo sapiens) (UniProt P19793); experiment: ATG_RXRa_TRANS: Attagene TRANS-FACTORIAL HepG2 Assay for human Retinoid X Receptor alpha (RXRa) (AID 2283012; active means hit-call score of the fitted dose curve at least 0.9, where 1 is the maximum)
Sequence of Retinoic acid receptor RXR-alpha (Homo sapiens) (P19793 whole entry, looked up, the tested form may be a part): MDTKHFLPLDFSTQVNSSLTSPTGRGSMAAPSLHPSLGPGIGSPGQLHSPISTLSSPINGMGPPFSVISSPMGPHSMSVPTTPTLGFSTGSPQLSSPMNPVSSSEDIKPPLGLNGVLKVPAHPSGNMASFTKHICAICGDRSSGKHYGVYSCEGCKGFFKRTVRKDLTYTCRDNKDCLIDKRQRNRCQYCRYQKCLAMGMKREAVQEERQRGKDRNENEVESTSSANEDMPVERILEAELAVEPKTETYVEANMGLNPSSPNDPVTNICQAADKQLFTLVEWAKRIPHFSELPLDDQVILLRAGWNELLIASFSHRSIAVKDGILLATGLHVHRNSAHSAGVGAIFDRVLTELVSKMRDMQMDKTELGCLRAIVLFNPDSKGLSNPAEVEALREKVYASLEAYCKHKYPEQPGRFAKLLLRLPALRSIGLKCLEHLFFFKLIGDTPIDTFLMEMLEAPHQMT
Outline: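 HepG2 cells transiently transfected with GAL4-UAS reporter units and chimeric RXRa-Gal4 protein, treated 24 h. Reporter mRNA measured by RT-PCR, fluorescent labelling, HpaI digestion and capillary electrophoresis. Induction fitted against DMSO.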

[2] = read-out: E-selectin (Homo sapiens) (UniProt P16581); experiment: BSK_3C_Eselectin: BioMAP Diversity Plus: 3C Assay for Eselectin Biomarker Activity (AID 2283015); settings: primary human endothelial cells (HUVEC); actives raise or lower the signal
Outline: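 Primary human umbilical vein endothelial cells (3C system) were dosed with chemical and cell-surface E-selectin measured by ELISA 24 h later. Bidirectional curve fitting used DMSO as negative control and baseline.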

[3] = read-out: Interleukin-1 alpha (IL1a), IL1A (gene 3552); experiment: BSK_BE3C_IL1a: BioMAP Diversity Plus: BE3C Assay for Interleukin-1 alpha (IL1a) Biomarker Activity (AID 2283016); settings: primary human bronchial epithelial cells; actives raise or lower the signal
Outline: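 Human primary bronchial epithelial cells, 24 h chemical exposure; IL-1a quantified by ELISA, fitted bidirectionally against DMSO. Cytotoxicity assessed in parallel by SRB total-protein staining at the time of measurement.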

[4] = read-out: Monocyte Chemoattractant Protein-1 (MCP1), CCL2 (gene 6347); experiment: BSK_3C_MCP1: BioMAP Diversity Plus: 3C Assay for Monocyte Chemoattractant Protein-1 (MCP1) Biomarker Activity (AID 2283017); settings: primary human endothelial cells (HUVEC); actives raise or lower the signal
Outline: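 Primary human umbilical vein endothelial cells (3C system) were exposed to test chemical for 24 h, after which MCP-1 was quantified by ELISA. Activity was fitted bidirectionally against DMSO as negative control and baseline.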

[5] = read-out: Monocyte Chemoattractant Protein-1 (MCP1), CCL2 (gene 6347); experiment: BSK_4H_MCP1: BioMAP Diversity Plus: 4H Assay for Monocyte Chemoattractant Protein-1 (MCP1) Biomarker Activity (AID 2283018); settings: primary human endothelial cells (HUVEC); actives raise or lower the signal
Outline: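 Human umbilical vein endothelial cells (4H system) exposed to chemicals for 24 h in 96-well format. MCP-1 measured by ELISA; bidirectional fitting against DMSO, with SRB total-protein staining in parallel cultures for cytotoxicity.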

[6] = read-out: Human Leukocyte Antigen - DR isotype (HLADR), HLA-DRA (gene 3122); experiment: BSK_3C_HLADR: BioMAP Diversity Plus: 3C Assay for Human Leukocyte Antigen - DR isotype (HLADR) Biomarker Activity (AID 2283019); settings: primary human endothelial cells (HUVEC); actives raise or lower the signal
Outline: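 Primary human umbilical vein endothelial cells (3C system) were dosed with compound and cell-surface HLA-DR was quantified by ELISA at 24 h. Activity was fitted bidirectionally against DMSO as negative control and baseline.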

[7] = read-out: Interleukin-8 (IL8), CXCL8 (gene 3576); experiment: BSK_3C_IL8: BioMAP Diversity Plus: 3C Assay for Interleukin-8 (IL8) Biomarker Activity (AID 2283020); settings: primary human endothelial cells (HUVEC); actives raise or lower the signal
Outline: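 Primary human umbilical vein endothelial cells were dosed for 24 h. IL-8 was quantified by ELISA and fitted bidirectionally against DMSO. Cytotoxicity was assessed in parallel cultures by SRB staining at 560 nm.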

[8] = read-out: Monokine induced gamma interferon (MIG), CXCL9 (gene 4283); experiment: BSK_3C_MIG: BioMAP Diversity Plus: 3C Assay for Monokine induced gamma interferon (MIG) Biomarker Activity (AID 2283021); settings: primary human endothelial cells (HUVEC); actives raise or lower the signal
Outline: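 HUVEC primary endothelial cultures dosed with chemical; MIG quantified by ELISA at 24 h. Data fitted bidirectionally against DMSO control, with parallel SRB total-protein staining for cytotoxicity.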

[9] = BSK_3C_SRB: Viability Assessment in the BioMAP Diversity Plus: 3C Assay (AID 2283023); settings: primary human endothelial cells (HUVEC);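 further: fitted both ways against DMSO so a hit may be signal rise or drop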
Outline: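 Primary human umbilical vein endothelial cells in the 3C system were read 24 h after compound dosing. Total protein was stained with 0.1% sulforhodamine B after 10% TCA fixation and read at 560 nm, with bidirectional fitting against DMSO as baseline.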

[10] = read-out: Matrix Metallopeptidase 1 (MMP1), MMP1 (gene 4312); experiment: BSK_BE3C_MMP1: BioMAP Diversity Plus: BE3C Assay for Matrix Metallopeptidase 1 (MMP1) Biomarker Activity (AID 2283024); settings: primary human bronchial epithelial cells; actives raise or lower the signal
Outline: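 Human primary bronchial epithelial cells (BE3C system) dosed for 24 h; MMP-1 quantified by ELISA. Bidirectional fit against DMSO; cytotoxicity tracked in parallel cultures by SRB total-protein staining.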

[11] = read-out: Pselectin, SELP (gene 6403); experiment: BSK_4H_Pselectin: BioMAP Diversity Plus: 4H Assay for Pselectin Biomarker Activity (AID 2283026); settings: primary human endothelial cells (HUVEC); actives raise or lower the signal
Outline: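 Primary human umbilical vein endothelial cells were treated 24 h, and cell-surface P-selectin was then quantified by ELISA. Bidirectional fit versus DMSO; cytotoxicity checked in parallel cultures by SRB total-protein staining.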

[12] = BSK_4H_SRB: Viability Assessment in the BioMAP Diversity Plus: 4H Assay (AID 2283027); settings: primary human endothelial cells (HUVEC);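 further: cells exposed to compound for 24 h before staining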;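 on AC50: curves fitted both ways versus DMSO so AC50 may be loss or gain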
Outline: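 Absorbance at 560 nm of SRB-stained total protein served as the viability read-out in confluent primary human umbilical vein endothelium 24 h after chemical treatment. Curves were fitted bidirectionally against DMSO as negative control.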

[13] = BSK_BE3C_SRB: Viability Assessment in the BioMAP Diversity Plus: BE3C Assay (AID 2283028); settings: primary human bronchial epithelial cells
Outline: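 Human primary bronchial epithelial cells were exposed to test chemicals for 24 h. Total protein in parallel cultures was then measured by staining with 0.1% sulforhodamine B after 10% TCA fixation, with absorbance read at 560 nm. Activity was fitted bidirectionally against DMSO.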

[14] = read-out: Thrombomodulin, THBD (gene 7056); experiment: BSK_3C_Thrombomodulin: BioMAP Diversity Plus: 3C Assay for Thrombomodulin Biomarker Activity (AID 2283029); settings: primary human endothelial cells (HUVEC); actives raise or lower the signal
Outline: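 Human umbilical vein endothelial cells were exposed to chemicals for 24 h; cell-surface thrombomodulin quantified by ELISA, with bidirectional fitting against DMSO baseline.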

[15] = biological target: human Retinoid X Receptor beta (RXRb), RXRB (gene 6257) (UniProt P28702); experiment: ATG_RXRb_TRANS: Attagene TRANS-FACTORIAL HepG2 Assay for human Retinoid X Receptor beta (RXRb) (AID 2283013; active means hit-call score of the fitted dose curve at least 0.9, where 1 is the maximum)
Sequence of human Retinoid X Receptor beta (RXRb), RXRB (gene 6257) (P28702 whole entry, looked up, the tested form may be a part): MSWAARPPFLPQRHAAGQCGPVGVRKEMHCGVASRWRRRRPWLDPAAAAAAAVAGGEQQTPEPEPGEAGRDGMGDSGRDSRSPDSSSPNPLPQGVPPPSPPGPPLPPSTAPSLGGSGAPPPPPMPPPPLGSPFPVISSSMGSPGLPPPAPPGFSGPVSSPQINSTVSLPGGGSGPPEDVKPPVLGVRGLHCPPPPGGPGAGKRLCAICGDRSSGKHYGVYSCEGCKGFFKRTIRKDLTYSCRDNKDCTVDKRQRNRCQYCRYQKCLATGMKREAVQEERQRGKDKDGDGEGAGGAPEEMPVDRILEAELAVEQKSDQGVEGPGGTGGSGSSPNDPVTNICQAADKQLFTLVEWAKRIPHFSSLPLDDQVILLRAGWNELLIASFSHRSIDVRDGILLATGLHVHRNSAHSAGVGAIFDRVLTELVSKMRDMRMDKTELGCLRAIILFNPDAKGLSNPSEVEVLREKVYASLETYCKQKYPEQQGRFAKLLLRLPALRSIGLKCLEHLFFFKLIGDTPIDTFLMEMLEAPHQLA
Outline: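 HepG2 cells were transiently transfected with multiplexed GAL4-UAS reporters and a chimeric RXRb-Gal4 construct, then exposed for 24 h. Reporter mRNA was quantified by RT-PCR, FAM labeling, HpaI digestion and capillary electrophoresis; gain of signal was scored against DMSO.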

[16] = biological target: human Vitamin D Receptor (VDR), VDR (gene 7421) (UniProt P11473); experiment: ATG_VDR_TRANS: Attagene TRANS-FACTORIAL HepG2 Assay for human Vitamin D Receptor (VDR) (AID 2283022; active means hit-call score of the fitted dose curve at least 0.9, where 1 is the maximum)
Sequence of human Vitamin D Receptor (VDR), VDR (gene 7421) (P11473 whole entry, looked up, the tested form may be a part): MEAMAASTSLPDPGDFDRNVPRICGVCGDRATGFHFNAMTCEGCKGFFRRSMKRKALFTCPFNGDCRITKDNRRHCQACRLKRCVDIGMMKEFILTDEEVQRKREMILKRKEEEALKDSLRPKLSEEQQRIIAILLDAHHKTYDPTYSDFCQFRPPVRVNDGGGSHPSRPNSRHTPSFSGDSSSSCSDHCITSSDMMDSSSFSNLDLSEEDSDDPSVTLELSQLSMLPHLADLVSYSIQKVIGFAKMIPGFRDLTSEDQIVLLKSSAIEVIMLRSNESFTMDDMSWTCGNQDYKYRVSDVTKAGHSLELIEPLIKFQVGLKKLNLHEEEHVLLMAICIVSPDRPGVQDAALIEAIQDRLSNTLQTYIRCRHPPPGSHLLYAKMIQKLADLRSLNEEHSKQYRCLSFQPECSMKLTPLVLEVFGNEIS
Outline: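 HepG2 cells were transiently transfected with multiple GAL4-UAS reporter units, so signal reflects exogenous chimeric receptor-Gal4 activity. After 24 h compound exposure, reporter mRNA was measured by RT-PCR, fluorescent labelling and capillary electrophoresis, fitted for gain of signal versus DMSO.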

[17] = biological target: human Thyroid Receptor alpha (THRa1), THRA (gene 7067) (UniProt P10827); experiment: ATG_THRa1_TRANS: Attagene TRANS-FACTORIAL HepG2 Assay for human Thyroid Receptor alpha (THRa1) (AID 2283014; active means hit-call score of the fitted dose curve at least 0.9, where 1 is the maximum)
Sequence of human Thyroid Receptor alpha (THRa1), THRA (gene 7067) (P10827 whole entry, looked up, the tested form may be a part): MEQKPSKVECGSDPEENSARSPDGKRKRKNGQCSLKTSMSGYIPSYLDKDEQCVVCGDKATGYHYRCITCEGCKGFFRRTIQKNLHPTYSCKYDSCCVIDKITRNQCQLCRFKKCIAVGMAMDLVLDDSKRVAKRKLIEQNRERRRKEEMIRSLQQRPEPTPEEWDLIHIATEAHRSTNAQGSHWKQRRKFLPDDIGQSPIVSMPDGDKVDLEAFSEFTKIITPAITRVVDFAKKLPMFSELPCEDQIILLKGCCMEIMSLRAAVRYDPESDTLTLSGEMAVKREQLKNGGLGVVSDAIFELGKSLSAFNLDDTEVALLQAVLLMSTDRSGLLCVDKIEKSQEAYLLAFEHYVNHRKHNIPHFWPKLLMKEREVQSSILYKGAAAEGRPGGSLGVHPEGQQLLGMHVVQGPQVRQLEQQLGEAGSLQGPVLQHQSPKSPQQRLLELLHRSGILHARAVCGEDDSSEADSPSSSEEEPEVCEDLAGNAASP
Outline: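 HepG2 cells transiently transfected with multiplexed GAL4-UAS reporter units for exogenous chimeric THRa1-Gal4; reporter mRNA measured 24 h after dosing by RT-PCR, 6-FAM labelling, HpaI digestion and capillary electrophoresis. Gain-of-signal fitted versus DMSO baseline.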

[18] = BSK_3C_Vis: BioMAP Diversity Plus: 3C Assay for Morphology Visualization (AID 2283025); settings: primary human endothelial cells (HUVEC);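 further: fitted both ways so gain or loss versus DMSO counts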;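 on AC50: light microscopy image of cell morphology used as background control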
Outline: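 Human umbilical vein endothelial cell morphology was inspected by light microscopy 24 h after chemical dosing; scored bidirectionally relative to DMSO.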

Measured: AC50

Sequence of E-selectin (Homo sapiens) (P16581 whole entry, looked up): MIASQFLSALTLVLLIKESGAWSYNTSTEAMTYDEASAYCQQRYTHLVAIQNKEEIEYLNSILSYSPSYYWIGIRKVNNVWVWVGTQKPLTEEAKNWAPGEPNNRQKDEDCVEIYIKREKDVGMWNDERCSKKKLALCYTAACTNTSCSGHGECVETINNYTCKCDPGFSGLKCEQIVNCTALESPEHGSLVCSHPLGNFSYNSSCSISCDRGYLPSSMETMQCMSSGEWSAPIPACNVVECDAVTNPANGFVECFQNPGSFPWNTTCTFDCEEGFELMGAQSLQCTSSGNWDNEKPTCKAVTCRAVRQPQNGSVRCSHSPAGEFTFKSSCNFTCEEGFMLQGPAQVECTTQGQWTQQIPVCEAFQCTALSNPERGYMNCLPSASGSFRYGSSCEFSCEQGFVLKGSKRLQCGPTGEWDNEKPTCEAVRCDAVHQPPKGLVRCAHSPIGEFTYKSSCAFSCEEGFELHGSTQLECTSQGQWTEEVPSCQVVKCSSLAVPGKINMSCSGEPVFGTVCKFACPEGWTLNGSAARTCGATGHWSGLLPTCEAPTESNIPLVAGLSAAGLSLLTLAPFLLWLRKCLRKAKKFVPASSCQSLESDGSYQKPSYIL

C=CC(F)(F)C(F)(F)C(F)(F)C(F)(F)C(F)(F)C(F)(F)C(F)(F)C(F)(F)F
not listed: [15] | [16] | [17] | [18]
inactive: all other assays above

O=C(Cl)C(F)(F)C(F)(F)C(F)(F)C(F)(F)C(F)(F)C(F)(F)C(F)(F)C(F)(F)F
active: [15] 25.7 µM | [3] 46.4 µM and 46.3 µM and 55 µM | [4] 49.7 µM | [5] 5.95 µM | [6] 49.4 µM and 51.1 µM and 52.5 µM | [7] 41 µM | [9] 45 µM and 50.8 µM and 49.9 µM | [10] 50.8 µM and 51.7 µM and 52 µM | [12] 30 µM
inactive: [1] | [4] | [5] | [7] | [8] | [16] | [11] | [12] | [14]

NC(=O)C(F)(F)C(F)(F)C(F)(F)C(F)(F)F
not listed: [1] | [4] | [14] | [15] | [17] | [18]
inactive: all other assays above

Nc1ccc([N+](=O)[O-])cc1O
not listed: [2] | [4] | [13] | [14]
inactive: all other assays above

FC(F)(F)C(F)(F)C(F)(F)C(F)(F)C(F)(F)C(F)(F)C(F)(F)Br
active: [14] 1.29 µM
inactive: [1] | [17] | [3] | [4] | [5] | [6] | [7] | [8] | [16] | [9] | [10] | [11] | [12] | [13] | [14]

CCCCNc1ccccc1
not listed: [1] | [13] | [14]
inactive: all other assays above

FC(F)(Br)C(F)(F)C(F)(F)C(F)(F)C(F)(F)C(F)(F)Br
not listed: [4] | [17] | [18]
inactive: all other assays above

CCCCCCOC(=O)c1ccccc1
inactive: [1] | [17] | [16]

COC(=O)C1CCC(C(=O)OC)CC1 (stereo unspecified)
inactive: [1] | [15] | [17] | [16]

O=C(C=Cc1ccccc1)OCC=Cc1ccccc1
inactive: [1] | [17] | [16]

C(=C(c1ccccc1)c1ccccc1)c1ccccc1
inactive: [1] | [17] | [16]
active: [15] 6.11 µM

CNC(=S)NC
inactive: [15] | [17] | [16]

C=C(C)C(=O)OCC(F)(F)C(F)(F)C(F)(F)F
not listed: [17] | [18]
inactive: all other assays above

O[Si](c1ccccc1)(c1ccccc1)c1ccccc1
active: [5] 11.9 µM | [6] 30.6 µM | [9] 28.9 µM | [18] 37.4 µM | [11] 26.8 µM | [12] 13.8 µM
not listed: [2] | [4]
inactive: all other assays above

CO[Si](OC)(c1ccccc1)c1ccccc1
active: [5] 0.148 µM | [6] 32.5 µM | [7] 20 µM | [9] 36.9 µM | [18] 37.4 µM
not listed: [2] | [4] | [13] | [14] | [17]
inactive: all other assays above

FC(F)(F)C(F)(F)C(F)(F)N(C(F)(F)C(F)(F)C(F)(F)F)C(F)(F)C(F)(F)C(F)(F)F
not listed: [1] | [13] | [18]
inactive: all other assays above

C=C(C)C(=O)OCCC(F)(F)C(F)(F)C(F)(F)C(F)(F)C(F)(C(F)(F)F)C(F)(F)F
not listed: [2] | [4] | [13] | [17] | [18]
inactive: all other assays above

CCC(=O)OCCc1ccccc1
inactive: [1] | [17]
